In PubChem BioAssay (EPA / NIEHS) one finds outcome and AC50 data, which are given here for 5 compounds.

Read-out in experiment [1]: Transforming growth factor beta 1 (TGFb1), TGFB1 (gene 7040)
The experiment can be described thus: BSK_KF3CT_TGFb1: BioMAP Diversity Plus: KF3CT Assay for Transforming growth factor beta 1 (TGFb1) Biomarker Activity (AID 2283072). The settings on record: primary human keratinocytes with fibroblasts; actives raise or lower the signal. Put shortly: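 KF3CT co-culture (keratinocytes + fibroblasts), 24 h exposure → TGF-b1 ELISA → bidirectional fit, DMSO = baseline. Parallel SRB total-protein staining (0.1% SRB, 10% TCA fixation, 560 nm) for cytotoxicity.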

Read-out in experiment [2]: C-C motif chemokine 2 (Homo sapiens) (UniProt P13500)
The experiment can be described thus: BSK_KF3CT_MCP1: BioMAP Diversity Plus: KF3CT Assay for Monocyte Chemoattractant Protein 1 (MCP1/CCL2) Biomarker Activity (AID 2283073). The conditions noted are these: primary human keratinocytes with fibroblasts; actives raise or lower the signal. A digest of the protocol:
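KF3CT skin co-culture (keratinocytes/foreskin fibroblasts), 24 h post-dose; MCP-1 by ELISA; gain/loss of signal fit bidirectionally vs DMSO baseline.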

Read-out in experiment [3]: Matrix Metallopeptidase 9 (MMP9), MMP9 (gene 4318)
Kind of experiment: BSK_KF3CT_MMP9: BioMAP Diversity Plus: KF3CT Assay for Matrix Metallopeptidase 9 (MMP9) Biomarker Activity (AID 2283074).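 On AC50: MMP9 protein level quantified by ELISA in the co-culture.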 The conditions noted are these: primary human keratinocytes with fibroblasts; actives raise or lower the signal. Put shortly: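 ELISA read-out of MMP-9 at 24 h post-dosing in a co-culture of human skin keratinocytes and foreskin fibroblasts. Gain or loss of signal was fitted in both directions against DMSO.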

Read-out in experiment [4]: urokinase plasminogen activator (uPA), PLAU (gene 5328)
Kind of experiment: BSK_KF3CT_uPA: BioMAP Diversity Plus: KF3CT Assay for urokinase plasminogen activator (uPA) Biomarker Activity (AID 2283075). The conditions noted are these: primary human keratinocytes with fibroblasts; actives raise or lower the signal. Put shortly:
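Skin co-culture (keratinocytes + foreskin fibroblasts), human primary; 24 h post-dose; uPA by ELISA; gain/loss fit vs DMSO baseline.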

Read-out in experiment [5]: CD40, CD40 (gene 958)
The experiment can be described thus: BSK_LPS_CD40: BioMAP Diversity Plus: LPS Assay for CD40 Biomarker Activity (AID 2283076). The conditions noted are these: primary human HUVEC with PBMC; actives raise or lower the signal. Put shortly:
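ELISA readout of CD40 in HUVEC/PBMC co-culture (BSK_LPS system), 24 h post-dosing; bidirectional curve fit, DMSO baseline; parallel SRB total-protein staining for cytotoxicity.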

Read-out in experiment [6]: E-selectin (Homo sapiens) (UniProt P16581)
The experiment can be described thus: BSK_LPS_Eselectin: BioMAP Diversity Plus: LPS Assay for Eselectin Biomarker Activity (AID 2283077). The conditions noted are these: primary human HUVEC with PBMC; actives raise or lower the signal. Put shortly: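 ELISA readout of E-selectin, 24 h post-dose, HUVEC + PBMC co-culture (LPS system). Gain or loss of signal vs DMSO baseline, bidirectional fit.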

Experiment [7] in a line: BSK_LPS_SRB: Viability Assessment in the BioMAP Diversity Plus: LPS Assay (AID 2283079).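 Further: total protein by sulforhodamine B absorbance as a cytotoxicity measure; measured one day after compound addition.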 The settings on record: primary human HUVEC with PBMC. Put shortly: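 HUVEC + PBMC co-culture, LPS-stimulated; compound 24 h. 10% TCA fix, 0.1% SRB stain, A560. Bidirectional fit vs DMSO.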
Read-out in experiment [8]: Interleukin-1 alpha (IL1a), IL1A (gene 3552)
Kind of experiment: BSK_LPS_IL1a: BioMAP Diversity Plus: LPS Assay for Interleukin-1 alpha (IL1a) Biomarker Activity (AID 2283080). The settings on record: primary human HUVEC with PBMC; actives raise or lower the signal. Put shortly: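 HUVEC/PBMC co-culture, LPS system; 24 h after dosing; IL-1a by ELISA; gain or loss of signal fitted bidirectionally vs DMSO baseline.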

Read-out in experiment [9]: Monocyte Chemoattractant Protein-1 (MCP1), CCL2 (gene 6347)
Kind of experiment: BSK_LPS_MCP1: BioMAP Diversity Plus: LPS Assay for Monocyte Chemoattractant Protein-1 (MCP1) Biomarker Activity (AID 2283081).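 On AC50: secreted MCP-1 protein quantified by ELISA in culture supernatant.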 The conditions noted are these: primary human HUVEC with PBMC; actives raise or lower the signal. Put shortly: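 ELISA read-out of MCP-1 after 24 h chemical dosing of a human umbilical vein endothelial cell/peripheral blood mononuclear cell co-culture stimulated with LPS. Gain or loss of signal fitted relative to DMSO controls.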

A short description of experiment [10]: BSK_LPS_PGE2: BioMAP Diversity Plus: LPS Assay for Prostaglandin E2 (PGE2) Biomarker Activity (AID 2283082). The conditions noted are these: primary human HUVEC with PBMC; actives raise or lower the signal. Put shortly: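 Compounds were added to the LPS co-culture of endothelium and PBMC, and PGE2 was measured by ELISA after 24 h. Responses in either direction were fitted with DMSO as baseline.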

Read-out in experiment [11]: Macrophage colony-stimulating factor (MCSF), CSF1 (gene 1435)
The experiment can be described thus: BSK_LPS_MCSF: BioMAP Diversity Plus: LPS Assay for Macrophage colony-stimulating factor (MCSF) Biomarker Activity (AID 2283083). The settings on record: primary human HUVEC with PBMC; actives raise or lower the signal. A digest of the protocol:
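HUVEC + PBMC co-culture (human primary), 24 h post-dose; M-CSF by ELISA; gain/loss of signal fitted bidirectionally vs DMSO baseline.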

Read-out in experiment [12]: Tissue Factor, F3 (gene 2152)
The experiment can be described thus: BSK_LPS_TissueFactor: BioMAP Diversity Plus: LPS Assay for Tissue Factor Biomarker Activity (AID 2283084). The conditions noted are these: primary human HUVEC with PBMC; actives raise or lower the signal. Put shortly: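 HUVEC/PBMC co-culture, LPS-activated; CD142 ELISA read 24 h post-dose; bidirectional curve fit vs DMSO negative control.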

Read-out in experiment [13]: Tumor necrosis factor (Homo sapiens) (UniProt P01375)
The experiment can be described thus: BSK_LPS_TNFa: BioMAP Diversity Plus: LPS Assay for Tumour Necrosis Factor alpha (TNFa) Biomarker Activity (AID 2283085).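 On AC50: TNFa protein level quantified by ELISA in the co-culture.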 The conditions noted are these: primary human HUVEC with PBMC; actives raise or lower the signal. A digest of the protocol:
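Cells (umbilical vein endothelium plus peripheral blood mononuclear cells) were dosed with chemical, incubated 24 h, then TNFa was quantified by ELISA; values derive from bidirectional fitting with DMSO as baseline.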

Read-out in experiment [14]: Vascular cell adhesion molecule 1 (VCAM1), VCAM1 (gene 7412)
The experiment can be described thus: BSK_LPS_VCAM1: BioMAP Diversity Plus: LPS Assay for Vascular cell adhesion molecule 1 (VCAM1) Biomarker Activity (AID 2283086). The conditions noted are these: primary human HUVEC with PBMC; actives raise or lower the signal. A digest of the protocol:
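Cells are dosed in an LPS-stimulated endothelial/mononuclear co-culture and, after 24 h, VCAM-1 is quantified by ELISA. Activity in either direction is fitted relative to the DMSO negative control.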

Read-out in a further experiment: CD38, CD38 (gene 952)
The experiment can be described thus: BSK_SAg_CD38: BioMAP Diversity Plus: SAg Assay for CD38 Biomarker Activity (AID 2283087). The settings on record: primary human HUVEC with PBMC; actives raise or lower the signal. A digest of the protocol: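 CD38 quantified by ELISA (fluorescence) in a superantigen-activated endothelial cell–PBMC co-culture at 24 h post-dose. Activity fitted in both directions relative to DMSO; parallel SRB and Alamar Blue cytotoxicity read-outs.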

Read-out in experiment [15]: CD40, CD40 (gene 958)
The experiment can be described thus: BSK_SAg_CD40: BioMAP Diversity Plus: SAg Assay for CD40 Biomarker Activity (AID 2283088). The settings on record: primary human HUVEC with PBMC; actives raise or lower the signal. A digest of the protocol: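 HUVEC/PBMC co-culture, 24 h post-dose; CD40 by ELISA, fluorescence intensity; bidirectional fit vs DMSO negative control.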

Read-out in another experiment: CD69, CD69 (gene 969)
The experiment can be described thus: BSK_SAg_CD69: BioMAP Diversity Plus: SAg Assay for CD69 Biomarker Activity (AID 2283089).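 On AC50: cell surface CD69 protein quantified by ELISA with fluorescence detection.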 The conditions noted are these: primary human HUVEC with PBMC; actives raise or lower the signal. A digest of the protocol: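 HUVEC co-cultured with PBMC were dosed with chemical, and CD69 was measured by ELISA with fluorescence read-out 24 h later. Bidirectional curve fitting used DMSO as negative control and activity baseline.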

Read-out in experiment [16]: Monocyte Chemoattractant Protein-1 (MCP1), CCL2 (gene 6347)
Kind of experiment: BSK_SAg_MCP1: BioMAP Diversity Plus: SAg Assay for Monocyte Chemoattractant Protein-1 (MCP1) Biomarker Activity (AID 2283090). The conditions noted are these: primary human HUVEC with PBMC; actives raise or lower the signal. Put shortly:
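Values derive from bidirectional fitting of ELISA-measured MCP1 against DMSO controls. Readings were taken 24 h after dosing human vascular endothelial cells co-cultured with peripheral blood mononuclear cells under superantigen stimulation.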

Read-out in experiment [17]: E-selectin (Homo sapiens) (UniProt P16581)
The experiment can be described thus: BSK_SAg_Eselectin: BioMAP Diversity Plus: SAg Assay for Eselectin Biomarker Activity (AID 2283091). The settings on record: primary human HUVEC with PBMC; actives raise or lower the signal. Put shortly:
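E-selectin ELISA readout at 24 h post-dosing in human umbilical vein endothelial cell/PBMC co-culture; gain or loss of signal fitted relative to DMSO baseline.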

The source made the active and inactive calls. How the source made its calls: active means hit-call score of the fitted dose curve at least 0.9, where 1 is the maximum; inactive means score below 0.9.

Sequence of Tumor necrosis factor (Homo sapiens) (P01375 whole entry, looked up): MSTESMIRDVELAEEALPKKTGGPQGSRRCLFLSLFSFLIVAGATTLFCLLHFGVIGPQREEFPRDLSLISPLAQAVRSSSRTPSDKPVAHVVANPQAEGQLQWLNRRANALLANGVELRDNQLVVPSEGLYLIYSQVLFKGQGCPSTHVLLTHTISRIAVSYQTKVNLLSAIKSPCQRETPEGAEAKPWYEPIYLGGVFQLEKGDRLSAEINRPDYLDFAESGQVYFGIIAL
Sequence of E-selectin (Homo sapiens) (P16581 whole entry, looked up): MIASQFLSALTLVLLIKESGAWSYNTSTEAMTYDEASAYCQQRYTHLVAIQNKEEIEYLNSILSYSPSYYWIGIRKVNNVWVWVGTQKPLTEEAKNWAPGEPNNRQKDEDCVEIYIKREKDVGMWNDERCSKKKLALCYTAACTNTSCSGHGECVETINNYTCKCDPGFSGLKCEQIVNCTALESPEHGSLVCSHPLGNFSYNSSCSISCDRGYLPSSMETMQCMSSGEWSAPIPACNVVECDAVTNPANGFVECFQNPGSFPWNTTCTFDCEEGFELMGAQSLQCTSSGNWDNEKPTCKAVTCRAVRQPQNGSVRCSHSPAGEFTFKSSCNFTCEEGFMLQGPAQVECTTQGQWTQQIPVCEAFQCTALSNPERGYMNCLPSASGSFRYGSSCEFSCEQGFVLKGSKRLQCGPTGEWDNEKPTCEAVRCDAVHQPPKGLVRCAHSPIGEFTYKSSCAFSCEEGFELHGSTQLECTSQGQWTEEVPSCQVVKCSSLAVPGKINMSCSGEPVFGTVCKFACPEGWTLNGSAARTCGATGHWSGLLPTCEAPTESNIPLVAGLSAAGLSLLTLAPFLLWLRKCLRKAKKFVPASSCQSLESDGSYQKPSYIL

Regarding `COC(=O)CCCCC(=O)OC`, the outcome in [1] was “inactive”; in [2], “inactive”; in [3], “inactive”; in [4] it was “inactive”; in the experiment with CD40, CD40 (gene 958) [5], “inactive”; in experiment [6], “inactive”. Moreover, the result in experiment [7], in experiment [8], in [9], in [10], in experiment [11] and in experiment [12] was inactive. The outcome in experiment [13] is “inactive”; in experiment [14], “inactive”; in the experiment with CD38, CD38 (gene 952), “inactive”; with CD40, CD40 (gene 958) [15], “inactive”; with CD69, CD69 (gene 969) it was “inactive”; in experiment [16] it was “inactive”. Besides, the result in experiment [17] was inactive.

As to `CCCOC(=O)c1ccc(O)cc1`, the outcome in experiment [1] was “inactive”; in experiment [2], “inactive”; in experiment [3], “inactive”; in experiment [4] it was “inactive”; with CD40, CD40 (gene 958) [5], “inactive”; in experiment [6], “inactive”. Further, the result in experiment [7], in experiment [8], in experiment [9], in experiment [11], in experiment [12] and in experiment [13] was inactive. Moreover, the outcome in experiment [14] was “inactive”; with CD38, CD38 (gene 952), “inactive”; with CD40, CD40 (gene 958) [15], “inactive”; with CD69, CD69 (gene 969), “inactive”; in [16], “inactive”; in [17], “inactive”. The concentration at half-maximal activity (AC50) in experiment [10] is 9.7 µM (active).

Turning to `CCCCCCCC(=O)O`, the outcome was “inactive” in [1]; “inactive” in experiment [2]; “inactive” in experiment [3]; “inactive” in experiment [4]; “inactive” with CD40, CD40 (gene 958) [5]; “inactive” in experiment [6]. In addition, the outcome in experiment [7], in experiment [8], in experiment [9], in experiment [10], in experiment [11] and in experiment [12] was inactive. In addition, the outcome was “inactive” in [13]; “inactive” in [14]; “inactive” with CD38, CD38 (gene 952); “inactive” with CD40, CD40 (gene 958) [15]; “inactive” in the experiment with CD69, CD69 (gene 969); “inactive” in [16].

For `Cc1oc(-c2ccccc2)nc1CCOc1ccc(C[C@H](Nc2ccccc2C(=O)c2ccccc2)C(=O)O)cc1`, the AC50 in [1] was 7.38 µM (active); in [2] it was 5.22 µM (active); in experiment [3], 6.66 µM (active); in experiment [4], 7.7 µM (active); with CD40, CD40 (gene 958) [5] it was 30.2 µM (active); in experiment [6] it was 30.8 µM (active). Besides, the half-maximal activity concentration (AC50) in experiment [7] was 20.6 µM (active); in experiment [8] it was 20 µM (active); in experiment [9], 16.1 µM (active); in experiment [10], 8.83 µM (active); in experiment [11], 30.6 µM (active); in experiment [12], 31.6 µM (active). Besides, the AC50 in experiment [13] was 30.4 µM (active); in [14], 33.1 µM (active); with CD38, CD38 (gene 952), 28.6 µM (active); with CD40, CD40 (gene 958) [15] it was 30 µM (active); with CD69, CD69 (gene 969), 14.4 µM (active); in experiment [16], 24.1 µM (active).

As for `CC[C@H](c1ccc(O)cc1)[C@@H](CC)c1ccc(O)cc1`, the AC50 in experiment [1] was 29.8 µM (active); in experiment [2], 32.7 µM (active); in experiment [3], 19.4 µM (active); in experiment [4] it was 35 µM (active); in the experiment with CD40, CD40 (gene 958) [5] it was 17.4 µM (active); in experiment [6] it was 33.8 µM (active). Further, the concentration at half-maximal activity (AC50) in [7] was 31.5 µM (active); in experiment [8], 31.3 µM (active); in experiment [9] it was 33.8 µM (active); in [10], 38.1 µM (active); in [11] it was 22.4 µM (active); in experiment [12] it was 32 µM (active). The half-maximal activity concentration (AC50) in [13] is 30.6 µM (active); in experiment [14], 29 µM (active); in the experiment with CD38, CD38 (gene 952), 19.1 µM (active); with CD40, CD40 (gene 958) [15], 20.7 µM (active); with CD69, CD69 (gene 969) it was 20.6 µM (active); in experiment [16] it was 23.9 µM (active).

In general, AC50 refers to the midpoint of the concentration-response curve, whichever way the signal moves.
